About 1,500 (3.8%) of roughly 39,000 compounds were called active. This is one part of a sample in which actives are shown more often than they occur.

The subject of this assay is HSkMC (human skeletal muscle cells). Put plainly: cytotoxicity call (relative viability < 0.9). The settings on record: 10 µM.
Regarding `COc1ccc(S(=O)(=O)Nc2ccc3c(c2)C(=O)N([C@@H](C)CO)C[C@H](C)[C@@H](CN(C)C(=O)Nc2ccc(C(F)(F)F)cc2)OCCCC[C@@H](C)O3)cc1`, the cytotoxicity call is “inactive”.
Regarding `O=C(C[C@H]1C[C@@H]2c3cc(NC(=O)Nc4ccc(C(F)(F)F)cc4)ccc3O[C@@H]2[C@H](CO)O1)NCc1ccc(Cl)cc1`, the cytotoxicity call is “inactive”.
The entry for `COc1ccc(CN(C)C[C@@H]2OCCCC[C@@H](C)Oc3ccc(NS(=O)(=O)c4ccc(OC)cc4)cc3C(=O)N([C@H](C)CO)C[C@@H]2C)cc1` is “inactive”; for `CC(C)[C@H]1C(=O)N[C@@H](CCCNC(=N)N)C(=O)NCC(=O)N[C@@H](CC(=O)O)C(=O)N[C@H](Cc2ccccc2)C(=O)N1C` it is “inactive”.
The entry for `Cc1ccc(S(=O)(=O)Nc2ccc3c(c2)CC(=O)N([C@@H](C)CO)C[C@@H](C)[C@H](CN(C)C(=O)Nc2ccc(C(F)(F)F)cc2)O3)cc1` is “inactive”.
The entry for `Cn1cc(C(F)(F)F)ccc1=S` is “inactive”; for `C[C@H]1CN([C@@H](C)CO)C(=O)c2cccc(NC(=O)Nc3ccc(C(F)(F)F)cc3)c2O[C@@H]1CN(C)CC1CCCCC1` it is “active”; for `C[C@@H]1CCCCO[C@H](CN(C)CC2CCCCC2)[C@H](C)CN([C@@H](C)CO)C(=O)c2cc(NC(=O)Nc3cccc4ccccc34)ccc2O1` it is “active”.
Take `Cc1ccc(S(=O)(=O)Nc2ccc3c(c2)C(=O)N([C@@H](C)CO)C[C@H](C)[C@@H](CN(C)C(=O)Nc2ccc(F)cc2)OCCCC[C@H](C)O3)cc1`: the cytotoxicity call was “inactive”.
`COc1ccc(cc1)S(=O)(=O)N1CC[C@]2(CC1)CN([C@H](CO)c1c2c2ccc(cc2n1C)OC)C(=O)CN(C)C`: the cytotoxicity call is “active”.
Turning to `Cc1ccc(S(=O)(=O)Nc2ccc3c(c2)CC(=O)N([C@H](C)CO)C[C@@H](C)[C@@H](CN(C)Cc2ccc(Oc4ccccc4)cc2)O3)cc1`, the cytotoxicity call was “inactive”.
The value for `C[C@@H]1CN([C@@H](C)CO)C(=O)c2cc(NC(=O)Nc3ccccc3)ccc2O[C@@H](C)CCCCO[C@@H]1CN(C)C(=O)Cc1ccccc1` was “inactive”.
The value for `COc1cc2c(Oc3ccc(NC(=O)C4(C(=O)Nc5ccc(F)cc5)CC4)cc3F)ccnc2cc1OCCCN1CCOCC1` was “active”; that for `NCC[C@H]1CC[C@@H](NC(=O)c2ccccc2F)[C@@H](CO)O1` was “inactive”; that for `CC1CC(OC(=O)c2ccccc2O)CC(C)(C)C1` (stereo not drawn) was “active”.
The entry for `COc1ccc(S(=O)(=O)N(C)C[C@H]2OCCCC[C@@H](C)Oc3ccc(NC(=O)CCC(F)(F)F)cc3C(=O)N([C@@H](C)CO)C[C@@H]2C)cc1` is “inactive”; for `CO[C@H](C(=O)N(C)C[C@H]1OCc2ccccc2-c2c(n(C)c3ccccc23)C(=O)N([C@@H](C)CO)C[C@H]1C)c1ccccc1` it is “inactive”.
`C[C@@H]1CCCCO[C@@H](CN(C)Cc2ccc(Cl)c(Cl)c2)[C@H](C)CN([C@@H](C)CO)C(=O)c2cc(NS(=O)(=O)c3ccc(Cl)cc3)ccc2O1`: the cytotoxicity call was “active”.
The entry for `COc1ccc(S(=O)(=O)N(C)C[C@@H]2Oc3ccc(NS(=O)(=O)c4ccc(F)cc4)cc3CC(=O)N([C@H](C)CO)C[C@H]2C)cc1` is “inactive”; for `C[C@@H]1CN([C@H](C)CO)C(=O)c2cc(NC(=O)Nc3ccc(F)cc3)ccc2O[C@H]1CN(C)Cc1ccc(C(F)(F)F)cc1` it is “active”; for `C[C@H]1CN([C@@H](C)CO)C(=O)c2cccc(NC(=O)Nc3cccc4ccccc34)c2O[C@H]1CN(C)C(=O)Nc1ccc(C(F)(F)F)cc1` it is “active”.
The entry for `C[C@@H]1CN([C@H](C)CO)C(=O)c2cc(NS(=O)(=O)c3cccs3)ccc2O[C@@H]1CN(C)S(=O)(=O)c1cccs1` is “inactive”; for `C[C@@H]1CN([C@H](C)CO)C(=O)c2cc(NS(C)(=O)=O)ccc2O[C@@H]1CN(C)Cc1ccc(C(=O)O)cc1` it is “inactive”; for `C[C@@H]1CN([C@H](C)CO)C(=O)c2cccc(NC(=O)C3CCCCC3)c2O[C@H]1CN(C)Cc1ccc(Oc2ccccc2)cc1` it is “inactive”.
Take `COc1ccc(CN(C)C[C@@H]2OCCCC[C@H](C)Oc3ccc(NC(=O)NC(C)C)cc3C(=O)N([C@H](C)CO)C[C@H]2C)cc1`: the cytotoxicity call is “inactive”.
The value for `C=c1ccc(C)cc1=C1NN=C(NC(=O)c2ccc(S(=O)(=O)N(CCOC)CCOC)cc2)O1` was “active”.
Take `C[C@H](CO)N1C[C@H](C)[C@@H](CN(C)S(=O)(=O)c2cn(C)cn2)OCc2ccccc2-c2ccccc2C1=O`: the cytotoxicity call is “inactive”.
The value for `C[C@H](CO)N1C[C@H](C)[C@@H](CN(C)Cc2ccc(Cl)c(Cl)c2)OCCCC[C@H](C)Oc2ccc(NS(=O)(=O)c3ccc(F)cc3)cc2C1=O` was “inactive”; that for `Cc1noc(C)c1NC(=O)N(C)C[C@@H]1Oc2ccc(NC(=O)CCCN(C)C)cc2C(=O)N([C@@H](C)CO)C[C@H]1C` was “inactive”.
Consider `CCOC(=O)c1c(CN2CCN(c3ccccc3)CC2)n(-c2ccccc2)c2cc(Br)c(OC)cc12`, for which the cytotoxicity call was “inactive”.
The value for `Cc1ccc(-n2nc(C(C)(C)C)cc2NC(=O)Nc2ccc(OCCN3CCOCC3)c3ccccc23)cc1` was “active”.
As to `C[C@@H]1CN([C@@H](C)CO)C(=O)c2cc(NC(=O)C3CC3)ccc2O[C@@H]1CN(C)S(=O)(=O)c1ccc(F)cc1`, the cytotoxicity call is “inactive”.
The entry for `COc1cc2nc(N3CCCN(Cc4ccccc4)CC3)nc(Nc3ccc(F)c(Cl)c3)c2cc1OC` is “active”; for `C[C@H](CO)N1C[C@H](C)[C@H](CN(C)C(=O)Nc2ccc(F)cc2)Oc2ccc(NC(=O)C3CC3)cc2CC1=O` it is “inactive”.
The value for `COC(=O)C1=C(C)NC(C)=C(C(=O)OCCN(C)Cc2ccccc2)C1c1cccc([N+](=O)[O-])c1.Cl` (stereo not drawn) was “inactive”.
For the compound `Cc1ccc(S(=O)(=O)N(C)C[C@@H]2OCCCC[C@H](C)Oc3ccc(NC(=O)CCCCCC(=O)Nc4ccccc4N)cc3C(=O)N([C@H](C)CO)C[C@@H]2C)cc1`, the cytotoxicity call was “inactive”.
The value for `C[C@H](CO)N1C[C@H](C)[C@H](CN(C)C(=O)NC2CCCCC2)Oc2ccc(NC(=O)C3CC3)cc2CC1=O` was “inactive”.
The entry for `CC(C)NC(=O)Nc1ccc2c(c1)C(=O)N([C@H](C)CO)C[C@@H](C)[C@@H](CN(C)S(=O)(=O)c1cn(C)cn1)O2` is “inactive”.
The value for `Cc1noc(C)c1S(=O)(=O)N(C)C[C@H]1OCCCC[C@@H](C)Oc2ccc(NC(=O)Nc3ccccc3)cc2C(=O)N([C@@H](C)CO)C[C@@H]1C` was “inactive”.
Take `C[C@@H]1CCCCO[C@@H](CN(C)C(=O)C2CCCCC2)[C@H](C)CN([C@@H](C)CO)C(=O)c2cc(NS(=O)(=O)c3ccc(Cl)cc3)ccc2O1`: the cytotoxicity call was “inactive”.
For the compound `COc1ccc(CN(C)C[C@@H]2Oc3ccc(NC(=O)Nc4ccc(C(F)(F)F)cc4)cc3C(=O)N([C@H](C)CO)C[C@@H]2C)cc1`, the cytotoxicity call was “active”.
The entry for `C[C@@H]1CN([C@@H](C)CO)C(=O)c2cc(NS(=O)(=O)c3cccs3)ccc2O[C@@H](C)CCCCO[C@H]1CN(C)C(=O)Nc1cccc2ccccc12` is “inactive”; for `C[C@@H]1CN([C@@H](C)CO)C(=O)c2c(c3ccccc3n2C)-c2ccccc2CO[C@@H]1CN(C)C(=O)Nc1cccc(Cl)c1Cl` it is “inactive”; for `C[C@H](CO)N1C[C@H](C)[C@H](CN(C)Cc2ccccc2)OCCCC[C@H](C)Oc2ccc(NC(=O)CCC(F)(F)F)cc2C1=O` it is “inactive”.
The entry for `CCCCCCOC(=O)N=C(N)c1ccc(NCc2nc3cc(C(=O)N(CCC(=O)OCC)c4ccccn4)ccc3n2C)cc1.CS(=O)(=O)O` is “inactive”; for `C=CCC[C@H](Cc1ccc(F)cc1)C(=O)O[C@@H](CNC(=O)[C@@H](CC=C)CC(=O)N[C@@H](CO)Cc1ccccc1)c1ccccc1` it is “inactive”.
The value for `O=C(N[C@@H]1CC=CC[C@H](CC(=O)N(CCO)Cc2ccccc2)C(=O)N[C@@H](Cc2ccccc2)COC1=O)OCC1c2ccccc2-c2ccccc21` was “inactive”; that for `O=C(CCCCCCC(=O)Nc1ccc([C@H]2C[C@H](c3ccccc3)O[C@H](c3ccccc3)O2)cc1)NO` was “inactive”; that for `COc1ccc(S(=O)(=O)N(C)C[C@@H]2OCCCC[C@@H](C)Oc3ccc(NC(=O)Nc4ccccc4)cc3C(=O)N([C@@H](C)CO)C[C@H]2C)cc1` was “inactive”.
Consider `C[C@H](CO)N1C[C@H](C)[C@@H](CN(C)Cc2ccc(C(F)(F)F)cc2)Oc2ccc(NC(=O)Nc3cccc4ccccc34)cc2CC1=O`, for which the cytotoxicity call was “inactive”.
Consider `C[C@H]1CN([C@@H](C)CO)C(=O)Cc2cc(NC(=O)Cc3ccccc3)ccc2O[C@H]1CN(C)S(=O)(=O)c1ccccc1`, for which the cytotoxicity call is “inactive”.
On to `c1cnc(-c2cc[nH]n2)cn1`, for which the cytotoxicity call is “inactive”.
The value for `CC(C)NC(=O)Nc1ccc2c(c1)CC(=O)N([C@@H](C)CO)C[C@@H](C)[C@@H](CN(C)Cc1ccc3c(c1)OCO3)O2` was “inactive”; that for `C[C@@H]1CN([C@@H](C)CO)C(=O)c2cc(NC(=O)Cc3cn(C)c4ccccc34)ccc2O[C@@H]1CN(C)Cc1ccc(C(F)(F)F)cc1` was “inactive”; that for `C/C=C/c1cccc(-c2nc(C(=O)NCc3ccc(OC)cc3)cc3c2[C@@H](CCO)N([S@@](=O)C(C)(C)C)C3)c1` was “inactive”.
The entry for `NNC(=O)CCc1ccccc1` is “inactive”; for `C[C@@H]1CN([C@H](C)CO)C(=O)c2cc(NC(=O)Nc3ccccc3)ccc2O[C@@H]1CN(C)Cc1ccc(-c2ccccc2)cc1` it is “inactive”; for `COc1ccc(CN(C)C[C@@H]2Oc3ccc(NC(=O)Nc4ccc(C(F)(F)F)cc4)cc3CC(=O)N([C@H](C)CO)C[C@@H]2C)cc1` it is “active”.
The entry for `COCC#Cc1ccc2c(c1)O[C@@H](CN(C)C(=O)CN(C)C)[C@H](C)CN([C@@H](C)CO)S2(=O)=O` is “inactive”; for `CCOc1nc2ccccc2c(=O)n1CCO` it is “inactive”.
For `Cc1cc(C(=O)Nc2cccc3c2O[C@@H](CN(C)S(C)(=O)=O)[C@@H](C)CN([C@@H](C)CO)C3=O)n(C)n1`, the cytotoxicity call was “inactive”.
The value for `CO[C@H]1CN(C)C(=O)c2ccc(NC(=O)CC(F)(F)F)cc2OC[C@H](C)N(C(=O)C2CCOCC2)C[C@H]1C` was “inactive”.

(Values after the antibiotic and cytotoxicity screens of Wong et al. (2023).)
